Platelet DG rel – modulates dense granule release in human platelets. human platelet-rich plasma, SFLLRN dense granule ATP release, luminescence. inhibition, %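 (compounds screened at 7.5 µM in platelet-rich plasma)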. 300,000 compounds, 0.22% hits. AID 1663;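 active = mean replicate score, as percent of positive control, at or above 50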
SENP8 block-1 – inhibitors of human SENP8 protease; Q96LD8; purified SENP8, Z-RLRGG-aminoluciferin cleavage, luminescence; inhibition, % at 10 µM; 330,000 compounds, 1.2% hits; in the data active = inhibition above about 50%
HSP90 inh – inhibitors of HSP90 luciferase refolding in rabbit reticulocyte lysate; 290,000 compounds, 0.91% hits; luciferase refolding luminescence, 3 h; inhibition, % at 5.6 µM; AID 1789;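 active = inhibition above the screen-wide mean plus 3 SD, computed separately per campaign, cut at about 16% in these data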;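 also: inhibitors lower the luminescence because luciferase stays unfolded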
SENP6 block – blocks the human protease SENP6 | Q9GZR1 | Recombinant SENP6 catalytic domain, aminoluciferin luminescence | inhibition, % at 10 µM | 330,000 compounds, 1.8% hits | AID 2599;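 active = inhibition above about 50% at the single tested dose, limit read from the data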
Target sequence (Q9GZR1 628-1112 limits assumed): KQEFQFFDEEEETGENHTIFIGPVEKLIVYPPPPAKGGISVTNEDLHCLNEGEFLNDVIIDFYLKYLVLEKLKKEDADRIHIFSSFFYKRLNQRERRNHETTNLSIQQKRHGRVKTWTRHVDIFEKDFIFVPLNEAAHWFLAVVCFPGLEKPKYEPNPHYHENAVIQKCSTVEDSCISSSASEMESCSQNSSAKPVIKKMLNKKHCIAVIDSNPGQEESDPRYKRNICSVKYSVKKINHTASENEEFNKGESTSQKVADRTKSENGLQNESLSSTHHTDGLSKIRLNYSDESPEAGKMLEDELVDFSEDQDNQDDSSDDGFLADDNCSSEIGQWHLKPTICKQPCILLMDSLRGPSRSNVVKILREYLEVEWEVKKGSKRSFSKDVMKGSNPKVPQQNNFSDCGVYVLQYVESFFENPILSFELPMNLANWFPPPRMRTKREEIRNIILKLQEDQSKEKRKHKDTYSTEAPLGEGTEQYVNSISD
SENP8 block-2 – inhibitors of human SENP8 protease | Q96LD8 | recombinant SENP8, Nedd8 substrate fluorescence | inhibition, % at 20 µM | 360,000 compounds, 0.64% hits | AID 602440; in the data active = inhibition mostly above about 40%, no sharp cut-off; inactive = mostly below about 27%
SENP7 block – inhibitors of human SENP7 protease. Q9BQF6. recombinant SENP7, Z-RLRGG-aminoluciferin luminescence, 40 min. inhibition, % at 5 µM. 330,000 compounds, 1.5% hits. AID 434973;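 active = inhibition above about 50% at the single test dose, limit read from the data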
SENP8 inh conf – SENP8 (human) inhibition, single concentration confirmation. shares compounds with SENP8 block-2. inhibition, % at 25 µM. 1,400 compounds, 15% hits. AID 624319. purified SENP8, Nedd8-AMC/pro-Nedd8 cleavage fluorescence, 30 min; in the data active = inhibition mostly above about 39%, no sharp cut-off; inactive = mostly below about 34%
Each line names hits and unclear results; the compound was inactive in the other large screens (follow-up assays come after a bar, where shown). Hits are enriched below; roughly 2.8% of the tested compounds scored in any of these assays.

Cn1c(=O)c(Nc2ccc(O)cc2)c2c3c(cccc31)C(=O)c1ccccc1-2	SENP8 block-2 45 | SENP8 inh conf inactive
O=[N+]([O-])c1cc(Cl)ccc1NCCNS(=O)(=O)c1ccccc1	SENP8 block-2 43 | SENP8 inh conf inactive
CC(C)C(=O)Nc1cccc(NC(=S)NC(=O)c2ccc([N+](=O)[O-])cc2)c1	none
O=C(Nc1ncnc2c1ncn2[C@@H]1O[C@H](/C=C/C(=O)N2CCN(c3ccc(F)cc3)CC2)[C@@H](O)[C@H]1O)c1ccccc1	none (no result: Platelet DG rel, SENP8 block-1, HSP90 inh, SENP6 block, SENP7 block)
Cc1cccc(NC(=S)Nc2ccccn2)c1	none
CCOC(=O)C(=CNNc1ccccc1)C(=O)OCC	SENP8 block-2 45 | SENP8 inh conf inactive
O=C(CSc1ccc(Br)cc1)Nc1ccccc1Oc1ccccc1	SENP8 block-2 50 | SENP8 inh conf inactive
Cc1ccn2c(=O)c(NC(=O)c3cccs3)c(C)nc2c1	none (no result: HSP90 inh)
Cc1onc(-c2ccccc2)c1C(=O)NCCc1ccc(Cl)cc1	SENP8 block-2 51 | SENP8 inh conf inactive
COC(=O)C(CC(C)C)NC(=O)c1ccc([N+](=O)[O-])cc1 (stereo not given)	SENP8 block-2 43 | SENP8 inh conf inactive
COc1ccccc1NC(=O)C1CCCN1C(=O)Nc1ccc(F)cc1 (stereo not given)	none
Cc1nn(CC#N)c(=O)n1-c1ccc(C(C)C)cc1	SENP8 block-2 41 | SENP8 inh conf inactive
O=C(CCc1nc2ccccc2[nH]1)N1CCc2ccccc2C1	SENP8 block-2 45 | SENP8 inh conf 54
CCN(CC)c1ccc(C=Nc2ccc(N(C)C)cc2)c(O)c1	SENP8 block-2 52 | SENP8 inh conf inactive
C=C(C)Cn1c(NCCOC)nc2c1c(=O)[nH]c(=O)n2C	SENP8 block-2 40 | SENP8 inh conf inactive
O=C(/C=C/c1ccccc1)NCCOc1ccccc1	none
COc1ccc(NC(=O)Nc2cc(C)ccn2)cc1	none (no result: Platelet DG rel, SENP8 block-1, HSP90 inh, SENP6 block, SENP7 block)
C=CCSc1nnc(C)c(/C=C/Nc2ccc(Cl)cc2)n1	none
O=C(COc1ccccc1)N1CCN(C(=O)c2cccc(F)c2)CC1	SENP8 block-2 41 | SENP8 inh conf inactive
Cc1cc(C)c(S(=O)(=O)ON2C(=O)c3ccccc3C2=O)cc1C	none
CCOC(=O)CN1C(=O)S/C(=C/c2ccc(O)c([N+](=O)[O-])c2)C1=O	SENP8 block-2 48 | SENP8 inh conf inactive
O=C(CS(=O)(=O)Cc1ccccc1)N1CCc2ccccc2C1	SENP8 block-2 50 | SENP8 inh conf 76
O=C1CN(C(=O)NCC(=O)N[C@@H](Cc2ccccc2)C(=O)O)c2ccccc2N1	SENP8 block-2 46 | SENP8 inh conf inactive
CSc1nnc(C)c(/C=C/NOCc2cccc(F)c2)n1	SENP8 block-2 40 | SENP8 inh conf 57
O=C(NCCc1ccccn1)c1cc2ccccc2o1	none
O=C1CCC[C@H]2c3[nH]c4ccccc4c3CCN12	SENP8 block-2 68 (no result: HSP90 inh) | SENP8 inh conf inactive
O=C(Nc1ccncc1)Nc1cccc(Cl)c1Cl	none
CCC(=O)Nc1ccc(NC(=S)NC(=O)c2oc3ccccc3c2C)cc1	none
COc1ccc(OCC(=O)NC(=O)c2ccccc2OC)c([N+](=O)[O-])c1	none (no result: HSP90 inh)
Cc1ccc(C2c3[nH]c4ccccc4c3C[C@H]3C(=O)N(c4ccccc4C(=O)N4CCC[C@H]4C(=O)O)C(=O)N23)cc1 (stereo not given in full)	SENP8 block-2 43 | SENP8 inh conf inactive
CCN(Cc1ccccc1)C(=O)Cn1cc(S(=O)(=O)NC)c(S(=O)(=O)NC)c1	none
Cc1ccccc1/C=C1\OC(=O)c2ccccc21	none
O=c1cc(-c2ccccc2)oc2ccccc12	SENP8 block-2 43 (no result: Platelet DG rel, HSP90 inh) | SENP8 inh conf inactive
Fc1ccccc1N=C1NN=C(c2ccccc2)CS1	none
CCOC(=O)CNC(=O)c1sc(NC(=O)c2ccccc2)nc1C	none
O=C(Cc1cccc(F)c1F)NC1CCCN(Cc2ccc(Cl)cc2)C1 (stereo not given)	none

Source: PubChem BioAssay
